# Sm TGR inh: qHTS Assay for the Inhibitors of Schistosoma Mansoni Peroxiredoxins; 360,000 tested, 3% active; Schistosoma mansoni thioredoxin glutathione reductase (TGR), Q962Y6; purified TGR, DTNB reduction, TNB absorbance 405 nm; Potency, µM (top dose mostly 114 µM), without a hit: at the highest dose activity change, negative = inhibition, hits mostly inhibitors; further: nearly all actives have a fitted effect of over 60% in size
#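 First, TGR (20 nM dispensed) and NADPH were mixed with compound. Second, a 15 min room-temperature incubation followed. Third, further NADPH and then DTNB were added to start the reaction. Finally, TNB absorbance was monitored kinetically.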
# AMA1-RON2 inh: qHTS for Inhibitors of AMA1-RON; Towards Development of Antimalarial Drug Lead: Primary Screen | 360,000 tested, 0.2% active | AID 720542, 2013 | Potency, µM (doses to about 58.2 µM), without a hit: at the top dose activity change, negative = inhibition, actives largely listed as inhibitors | AlphaScreen AMA1-biotinylated RON2 peptide binding;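 further: 0% = vehicle wells and -100% = peptide control; nearly all actives have a fitted effect of over 45% in size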
#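 AMA1 (3D7) with his tag at 25 nM final met compounds first, then biotinylated RON2 peptide at 25 nM; detection used donor plus acceptor beads, 10 µg/mL apiece, read by AlphaScreen after 30 min at room temperature.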
# AmpC detergent: qHTS Inhibitors of AmpC Beta-Lactamase (assay with detergent) | AID 485294, 2010 | Potency, µM (highest dose often 114 µM), for inactives: at the top dose activity change, negative = inhibition, actives largely listed as inhibitors | P00811 | 370,000 tested, 0.041% active | AmpC hydrolysis of nitrocefin, absorbance 480 nm, 0.01% Triton;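 further: 0% = no-compound wells and -100% = no-enzyme wells; nearly all actives have a fitted effect of over 25% in size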
# Target sequence (P00811 whole entry, looked up): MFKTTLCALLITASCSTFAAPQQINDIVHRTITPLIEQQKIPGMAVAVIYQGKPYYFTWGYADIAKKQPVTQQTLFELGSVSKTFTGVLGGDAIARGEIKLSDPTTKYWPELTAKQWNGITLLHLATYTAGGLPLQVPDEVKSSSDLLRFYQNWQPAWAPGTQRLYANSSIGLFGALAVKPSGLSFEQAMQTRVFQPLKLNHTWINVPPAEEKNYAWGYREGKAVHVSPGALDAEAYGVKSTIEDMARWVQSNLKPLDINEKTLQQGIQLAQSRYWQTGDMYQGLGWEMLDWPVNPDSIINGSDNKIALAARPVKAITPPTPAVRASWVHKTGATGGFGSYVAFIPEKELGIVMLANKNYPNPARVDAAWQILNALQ
#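 AmpC (5.3 nM in the dispensed reagent) in 20 mM phosphate pH 7.0 with 0.01% (detergent screen) or 0.0001% Triton X-100 was preincubated with compounds for 15 min at room temperature. Nitrocefin was then added from an 800 uM solution, and hydrolysis was followed at 480 nm.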
# RE007 growth inh: qHTS Assay for Inhibitors of the HIV-1 protein Vpr; S. pombe RE007 Vpr strain, BacTiter-Glo ATP luminescence, 24 h; Potency, µM (highest dose often 92.2 µM), for the others: top-dose activity change, negative = less growth, actives largely listed as inhibitors; AID 651644, 2012; 360,000 tested, 0.21% active; active means well fitted falling curve with a large enough effect; inconclusive means small, poorly fitted or top-dose-only effect; inactive means no such curve, though single readings can be large or run the other way; further: nearly all actives have a fitted effect of over 50% in size
#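 Fission yeast RE007 carrying one integrated HIV-1 vpr copy, seeded at OD 0.01 in PMG+AL medium with 23 nL pinned compound. Grown 24 h at 30 degrees; viability read by BacTiter-Glo luminescence after 5 min.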
# AmpC no deterg: qHTS Inhibitors of AmpC Beta-Lactamase (assay without detergent) | AmpC nitrocefin hydrolysis, absorbance 480 nm, 0.0001% Triton | Potency, µM (titrated, usually from 57.1 µM), for the others: at the top dose activity change, negative = inhibition, usual class: inhibitors | P00811 | 330,000 tested, 0.52% active;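 further: plate controls were no compound for no effect and no enzyme for full effect; nearly all actives have a fitted effect of over 20% in size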
#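 AmpC (5.3 nM in the dispensed reagent) in 20 mM phosphate pH 7.0 with 0.01% (detergent screen) or 0.0001% Triton X-100 was preincubated with compounds for 15 min at room temperature. Nitrocefin was then added from an 800 uM solution, and hydrolysis was followed at 480 nm.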
# An asterisk follows results filed as active; ? = inconclusive; nt = not tested or not shown; [ ] = another dose, or the depositor's remark. Most compounds without a hit are left out; they make up all but 3.2% or so of the library. Unless noted, the call rests on the fitted dose curve; in most records, active means well fitted curve in the direction sought with a large enough effect; inconclusive means small, poorly fitted or top-dose-only effect, or another doubt; inactive means no such curve, though single readings can be large; an effect the other way counts as inactive or inconclusive. Unless noted, on the % scale 0 is the no-effect control and ±100 the full control effect; potency means the concentration at half of the fitted maximal effect.
SMILES,Sm TGR inh,AMA1-RON2 inh,AmpC detergent,RE007 growth inh,AmpC no deterg
COc1ccc(C(C2C(=O)CC(C)(C)CC2=O)C2C(=O)CC(C)(C)CC2=O)cc1COCC(F)(F)F,39.8µM*,6.1%,-11.8%,-0.6%,-13.1%
Cc1ccccc1-n1nc2c(c1NC(=O)c1ccco1)CS(=O)(=O)C2,44.7µM*,10.5%,0.0%,-6.4%,-9.0%
Cc1ccc(/C=C2\C(=O)NC(=O)N2C)o1,35.5µM*,-1.7%,?,-1.4%,-25.3%
O=C(NCc1cccnc1)c1cccc(C(F)(F)F)c1,1.3%,3.2%,-0.6%,6.6%,0.316µM*
COC(=O)c1c(NC(=O)Cc2coc3cc(C)cc(C)c23)sc2c1CCC2,1.1%,nt,-7.3%,nt,nt
Cc1cc(=S)cc(C)n1CCCO,1.78µM*,0.2%,-1.8%,26.1%[3.69 µM],-8.0%
O=C(/C=C/c1ccco1)N(Cc1ccc(Cl)cc1)C1CCS(=O)(=O)C1 (stereo not given),3.16µM*,42.5%,-0.9%,16.6%,45.0%
COc1ccccc1CCNC(=O)C(=O)NCC(c1cccs1)S(=O)(=O)c1ccc(C)cc1 (stereo not given),?,nt,-0.4%,nt,nt
CCN(CC)C(=O)COC(=O)c1cc(-c2ccco2)nc2ccccc12,1.78µM*,-15.7%,?,0.3%,-26.1%[11.4 µM]
COC(=O)CN1C(=O)[C@H]2[C@@H](c3ccc(C)o3)N3C(=O)CN(Cc4ccccn4)C(=O)[C@@]3(C)[C@H]2C1=O,25.1µM*,11.7%,?,5.8%,46.0%
O=C(O)CCNc1cc(N2CCN(C(=O)c3ccco3)CC2)c2noc3c2c1C(=O)c1ccccc1-3,15.8µM*,31.6µM*,-0.6%,-15.8%,166.5%
CC(C)(C=O)C1=CC(=O)c2ccccc2C1=O,3.16µM*,-15.9%,?,8.91µM*,-17.8%
COc1ccc(CN(C(=O)Nc2cccc(Cl)c2)c2ccccn2)cc1OC,3.3%,nt,-0.4%,nt,nt
CNC(=O)COC(=O)c1cc(-c2ccco2)nc2ccccc12,2.82µM*,?,1.7%,-3.3%,-4.4%
Cc1ccccc1-n1nc2c(c1NC(=O)c1ccc(Br)o1)CSC2,31.6µM*,-11.7%,0.0%,1.1%,-43.0%
C=Cc1ccc(N=Cc2c(O)ccc3ccccc23)cc1,63.1µM*,4.1%,-2.5%,-15.9%,-28.4%
Cn1c(Cl)nc2ccccc21,0.7%,0.7%,0.0%,4.2%,-14.3%
CC(=O)NC(Cc1ccc(N(CCCl)CCCl)cc1)C(=O)O (stereo not given),?,?,?,-2.5%,-38.6%
CCOC(=O)C1=C(C)N(c2ccc(OCC)cc2)C(=O)/C1=C\c1ccco1,17.8µM*,?,-7.6%,11.6%,-11.9%
Cc1ccc2[nH]c3c(c2c1)CCCC3NC(=O)CCl (stereo not given),44.7µM*,-11.5%,?,15.9%,30.5%
COc1ccc(S(=O)(=O)N2CCN(C3CCN(Cc4ccccc4)CC3)CC2)cc1,50.1µM*,-3.9%,-0.9%,-5.7%,8.8%
COc1cc(CN(C(=O)c2ccccc2F)C2CCS(=O)(=O)C2)cc(OC)c1OC (stereo not given),5.8%,nt,-1.9%,nt,nt
COc1ccc(CCNC(=O)c2ccc3c(c2)N(Cc2cccc(Cl)c2)C(=O)c2ccccc2S3=O)cc1OC (stereo not given),17.8%,nt,-2.4%,nt,nt
CC(=O)c1cccc(N=Cc2c(O)ccc3ccccc23)c1,-16.9%,-3.8%,?,-13.6%,-14.2%
CCC(=O)N1CCc2cc(Br)cc(S(=O)(=O)CCC(=O)Nc3ccc(CC)cc3)c21,-12.5%,nt,-10.3%,nt,nt
SMILES,Sm TGR inh,AMA1-RON2 inh,AmpC detergent,RE007 growth inh,AmpC no deterg
COC(=O)c1cc(O)cc(OC)c1C(=O)c1c(O)cc(C)cc1O,-30.1%,-19.8%,7.2%,12.3%,-33.7%
N[C@@H](Cc1ccc(N(CCCl)CCCl)cc1)C(=O)O,14.1µM*,-8.1%,-0.6%,5.9%[18.4 µM],-17.6%
O=C(Nc1ccc(OCc2cc(=O)n3c4c(sc3n2)CCCC4)cc1)c1ccc(F)cc1,4.7%,nt,7.5%,nt,nt
CC(=O)OCCNc1cc(N2CCN(C)CC2)c2noc3c2c1C(=O)c1ccccc1-3,-23.3%,?,?,-10.0%,110.3%
O=C(c1ccco1)N1CCc2ccccc21,2.5%,0.6%,0.8%,14.0%,-10.1%
O=C(/C=C/c1ccco1)N1CCc2ccccc21,7.94µM*,?,-13.4%,?,-31.9%
CCOC(=O)N1CCC(Nc2c(-c3ccccc3)c(=O)c2=O)CC1,44.7µM*,-3.2%,-3.1%,-13.6%,-18.9%
Cc1cccc(NC(=O)CC2C(=O)OCCN2Cc2ccccc2)c1 (stereo not given),-23.3%,nt,0.4%,nt,nt
CNS(=O)(=O)c1cn(CC(=O)Nc2cccc(OC)c2)cc1S(=O)(=O)NC,2.1%,nt,3.1%,nt,nt
O=S(=O)(c1ccc(F)cc1)N1CCCNCC1,-35.3%,-3.8%,-0.3%,-14.4%,-14.6%
CN(CC(=O)NCCC1=CCCCC1)S(=O)(=O)c1ccc2c(c1)CCC(=O)N2,-4.6%,6.5%,?,-3.3%,3.16µM*
CCCCCC(O)CCCC(=O)O (stereo not given),nt,13.9%,nt,-5.3%[18.4 µM],nt
CCCn1c(SCC(=O)NCc2ccco2)nnc1C(C)C,?,6.9%,-13.7%,-3.3%,35.6%
COc1ccccc1CN=c1c([N+](=O)[O-])nn(-c2ccc3c(c2)OCCO3)n1O,39.8µM*,?,-12.7%,10.9%,-9.3%
CCOC(=O)c1ccccc1Nc1cc(C)nc2nc(-c3ccco3)nn12,17.8µM*,nt,10.0%,nt,nt
CCOC(=O)c1ccc(NC(=S)N2CCN(CCN=CC3=C(O)CC(C)(C)CC3=O)CC2)cc1,1.12µM*,34.9%,-5.6%,37.3%,-7.3%
COCCc1nn2c(=O)cc(COC(=O)c3ccc(C(C)(C)C)cc3)nc2s1,-5.4%,nt,-2.6%,nt,nt
CCOc1ccc(N2C(=O)/C(=C\c3cccs3)C(=O)NC2=S)cc1,8.91µM*,43.4%,3.3%,-5.9%,-41.4%
Cc1cccc(NC(=O)C2CCC(CNS(=O)(=O)c3ccc4c(c3)CCCC(=O)N4)CC2)c1C (stereo not given),0.4%,nt,-0.2%,nt,nt
COC(=O)c1ccccc1NC(=O)Cn1nc(C(F)(F)F)c2c1CCCC2,5.4%,nt,-3.1%,nt,nt
Cc1ccc2c(CN3CCC(C)CC3)cc(=O)oc2c1,-7.3%,5.6%,0.2%,-23.3%,1.6%
Nc1ccccc1SC1CC(=O)N(c2ccc3c(c2)OCO3)C1=O (stereo not given),-0.8%,-2.3%,3.8%,-4.8%,-6.1%
CCC1CN(C(=O)N2CCC(C(=O)NCc3cc(OC)ccc3OC)CC2)c2ccccc2O1 (stereo not given),1.8%,nt,19.2%,nt,nt
CCOC(=O)c1c(S(=O)(=O)N2CCC(C(=O)NCc3cccc(OC)c3)CC2)c(C)n(C)c1C,2.7%,nt,3.3%,nt,nt
